This is an account of results in PubChem BioAssay AID777 (Sanford-Burnham Center for Chemical Genomics, 2007).

As usually defined, the inhibition is the change of the read-out against control, counted positive when it falls.

About 19,000 (20%) of roughly 96,000 compounds were called active.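 How the source made its calls: active means blocking of liver enzyme CYP2C9 beyond about 50% at 5 µM (limit read from the data); inactive means the rest.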 Not all results are given here.

The target in this assay is Cytochrome P450 2C9 (Homo sapiens) (UniProt P11712). In words: blockers of cytochrome P450 2C9 activity – biochemical, luminescence, ADME assay, primary screen (AID 777). Particulars: CYP2C9 Supersomes, luciferin-H conversion, at 5 µM, active compounds read high.
Cytochrome P450 2C9 (Homo sapiens), sequence (P11712 whole entry, looked up): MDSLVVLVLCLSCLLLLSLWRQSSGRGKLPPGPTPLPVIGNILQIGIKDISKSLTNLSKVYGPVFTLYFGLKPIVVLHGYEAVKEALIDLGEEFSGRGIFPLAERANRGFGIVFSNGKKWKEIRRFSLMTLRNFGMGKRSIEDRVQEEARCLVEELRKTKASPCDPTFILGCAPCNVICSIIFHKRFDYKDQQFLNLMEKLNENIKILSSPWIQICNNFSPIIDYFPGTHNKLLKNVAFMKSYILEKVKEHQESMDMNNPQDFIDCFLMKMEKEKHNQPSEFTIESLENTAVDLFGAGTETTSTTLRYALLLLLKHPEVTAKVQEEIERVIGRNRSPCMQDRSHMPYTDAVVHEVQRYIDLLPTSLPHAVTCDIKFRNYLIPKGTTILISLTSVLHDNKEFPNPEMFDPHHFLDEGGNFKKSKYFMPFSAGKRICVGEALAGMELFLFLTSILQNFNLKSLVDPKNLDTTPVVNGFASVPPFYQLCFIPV
As for `COc1ccc2oc(=O)c(C(=O)O)cc2c1`, the inhibition was -6.4% (inactive).

`CN1CC(c2ccccc2)C2(COc3ccccc3C2=O)C12C(=O)Nc1ccccc12` (configuration not stated): the inhibition was 20.5% (inactive).

On to `COC(=O)c1cc(OC)c(OC)cc1NC(=O)CSc1ccc(C)cc1`, for which the inhibition is 21.1% (inactive).

As for `CCCc1cc(=O)[nH]c(SCc2ccc(C#N)cc2)n1`, the inhibition is 60.3% (active).

For `CCCc1nnc(NC(=O)c2cc(OC)cc(OC)c2)s1`, the inhibition is 21.7% (inactive).

Turning to `Cc1ccc(NC(=S)NC2CCCC2)cc1`, the inhibition is 29.5% (inactive).

For the molecule `O=[N+]([O-])c1ccc(C=Nc2ccc(Cl)cc2Cl)s1`, the inhibition is 7.9% (inactive).

For `CSCCC(Nc1nc2ccccc2s1)C(=O)O` (configuration not stated), the inhibition is 25.8% (inactive).

Regarding `COC(=O)c1ccc(Oc2nc(NC(C)C)nc(SC)n2)cc1`, the inhibition is 37.2% (inactive).

For the molecule `COC(=O)Cn1nc(-c2ccccc2)c2cc(Cl)ccc21`, the inhibition was 25.2% (inactive).

On to `CCC(C)NC(=O)C1CCC(=O)N1Cc1ccc(C)cc1` (configuration not stated), for which the inhibition was 3.2% (inactive).

On to `CC(=O)Nc1cccc(/C(C)=N/NC(=O)c2ccccc2Cl)c1`, for which the inhibition was 0.2% (inactive).

Take `Cc1nonc1OCCn1nnnc1N`: the inhibition was 6.3% (inactive).

As for `CCCc1ccc(OCc2ccc(C(=O)N/N=C/c3cccc([N+](=O)[O-])c3)o2)c(OC)c1`, the inhibition is -10.7% (inactive).

On to `CC1=C(C(=O)OCc2ccccc2)C(c2ccco2)n2ncnc2N1` (configuration not stated), for which the inhibition is 17.6% (inactive).

With `Cc1nc(-c2ccccc2)sc1-c1nc(-c2ccccc2)ncc1S(=O)(=O)c1ccccc1`, the inhibition is 37.8% (inactive).

As to `COC(=O)Nc1ncc(CN2C(=O)c3ccccc3C2=O)s1`, the inhibition is -12% (inactive).

Take `COc1ccccc1NC(=O)CC(NCCN(C)C)C(=O)O` (configuration not stated): the inhibition is -1.4% (inactive).

With `COc1ccc(-n2c(SCC(=O)OC(C)C)nnc2-c2ccccn2)cc1`, the inhibition was -13.5% (inactive).

As to `Cc1ccc(Cc2nc(-c3cccc(C)c3)no2)cc1`, the inhibition is -9.2% (inactive).

On to `O=C(CS(=O)(=O)c1cn(Cc2ccc(Cl)cc2)c2ccccc12)N1CCOCC1`, for which the inhibition was 41% (inactive).

In the case of `Cn1c(Cc2cccc3ccccc23)nnc1SCC(=O)N1CCN(c2cccc(Cl)c2)CC1`, the inhibition is -15.6% (inactive).

For `COc1nc(Oc2ccc(=O)n(C)n2)nc(N(C)C)n1`, the inhibition was -16.1% (inactive).

For the molecule `Cn1c2ccccc2n2c(=O)c(=O)n(CC(=O)c3ccc(F)cc3)nc12`, the inhibition is -18% (inactive).

In the case of `Cc1cccc(N2C(=O)SC(N(CC(=O)O)c3cccc(C)c3)C2=O)c1` (configuration not stated), the inhibition was 30.8% (inactive).

For the molecule `O=C(CCCN1C(=O)c2ccccc2C1=O)Oc1ccc(Cl)cc1`, the inhibition is 19.8% (inactive).

For the molecule `Cc1ccccc1N1CC(c2nc3ccccc3[nH]2)CC1=O` (configuration not stated), the inhibition is 29.8% (inactive).

As to `O=C(CSCc1ccccc1)N1CCc2ccccc21`, the inhibition was -12.4% (inactive).

`COc1cc(/C=N\NC(=O)CNC(=O)c2cccc([N+](=O)[O-])c2)ccc1O`: the inhibition is -11.8% (inactive).

Turning to `CCOC(=O)CCc1c(C)c(C#N)c2[nH]c3ccccc3n2c1=O`, the inhibition was 64.1% (active).

For the molecule `O=C(NC12CC3CC(CC(C3)C1)C2)N1CCCC(CO)C1` (configuration not stated), the inhibition is 12.4% (inactive).

`COC(=O)[C@H](CCSC)NC(=O)Nc1ccc(OC)cc1`: the inhibition is 7.5% (inactive).

Turning to `O=C1CC(NNc2ccccc2)C(=O)N1c1cccc(Cl)c1` (configuration not stated), the inhibition is 0.1% (inactive).

Consider `CCOc1ccc(OCC)c(NC(=O)CN(C)S(=O)(=O)c2cccc3nsnc23)c1`, for which the inhibition is -23.4% (inactive).

`Cc1ccc(NC(=S)NC(=O)c2ccc(-c3ccccc3)cc2)c(C)c1`: the inhibition was 19% (inactive).

Regarding `Cc1cccc(C)c1-n1c(C)cc(/C=C2\C(=O)NN(c3ccccc3)C2=O)c1C`, the inhibition was 41.5% (inactive).

In the case of `COc1cc(/C=C2\SC(=S)N(Nc3ncc(C(F)(F)F)cc3Cl)C2=O)cc(OC)c1OC`, the inhibition is 4.4% (inactive).

Turning to `CN(CC(=O)NC1CCCCC1)S(=O)(=O)c1cccc2cccnc12`, the inhibition was -46% (inactive).

Regarding `O=C1CCCCC(=O)c2ccccc2N1`, the inhibition was 14.5% (inactive).

With `COC(=O)c1[nH]c2ccccc2c1NS(=O)(=O)c1ccc(OC)cc1OC`, the inhibition was 74.8% (active).

As for `CCN1CCN(CCCCOc2ccccc2F)CC1`, the inhibition was 15.7% (inactive).

With `O=c1c2ccccc2nc2n1C(CSc1ccc(F)cc1)CN2` (configuration not stated), the inhibition is 1.1% (inactive).

Consider `N#CC1=C(N)Oc2n[nH]c(CSc3ccccc3)c2C12C(=O)Nc1ccccc12` (configuration not stated), for which the inhibition is 24.3% (inactive).

Take `CCCOc1ccc(C2NC(=O)NC(c3ccccc3)=C2C(C)=O)cc1OCC` (configuration not stated): the inhibition is 37.3% (inactive).

For the molecule `CN(C(=O)CSc1nnc(N)s1)c1c(N)n(Cc2ccccc2)c(=O)[nH]c1=O`, the inhibition is -12.4% (inactive).

`Cc1cc(C)cc(NC(=O)CSCc2cnn(-c3ccccc3)c2-n2cccc2)c1`: the inhibition was 44% (inactive).

As for `CCn1nnc(NC(=O)c2cc(Cl)c(OC)c(Cl)c2)n1`, the inhibition was -1.7% (inactive).

Turning to `O=c1c2ccccc2nc(N/N=C/c2ccccc2)n1O`, the inhibition is -1.4% (inactive).

As for `CCCCCCC(=O)N(O)C1CC(=O)N(c2ccccc2)C1=O` (configuration not stated), the inhibition is -18.5% (inactive).

In the case of `CCn1c(SCC(=O)Nc2nc3ccc(OC)cc3s2)nnc1-c1ccoc1C`, the inhibition was 68.2% (active).

With `CCCN(CCC)C(=O)C1c2ccccc2Oc2ccccc21`, the inhibition was 53.1% (active).

For `CCN1CCCC1CNc1ncnc2c1[nH]c1ccc(F)cc12` (configuration not stated), the inhibition is 2.6% (inactive).

For the molecule `CC(c1ccco1)N(C(=O)Nc1ccccc1)C1CCCCC1` (configuration not stated), the inhibition was 81.3% (active).

Take `COCCOC(=O)C1=C(C)Nc2nc(C)nn2C1c1ccccc1` (configuration not stated): the inhibition is 16.7% (inactive).

For `O=C(c1ccco1)N1CCN(c2cccc(Cl)c2)CC1`, the inhibition was 17.6% (inactive).

On to `CCOc1cc(CNCCN(C)C)c(Cl)cc1OCC(=O)NCCc1ccccc1`, for which the inhibition is 22.3% (inactive).

Turning to `CCOC(=O)c1c(NC(=O)CSc2nnc(Cc3csc(N)n3)n2C)sc(C)c1C`, the inhibition is 30.2% (inactive).

With `O=C1CC(c2ccccc2)C(=O)N1c1cccc(O)c1` (configuration not stated), the inhibition was 45% (inactive).

Regarding `Cc1noc(NS(=O)(=O)c2ccc(N3CC(O)=C(c4ccccc4)C3=N)cc2)c1C`, the inhibition is 3.3% (inactive).

On to `Cn1c(=O)cc(OCCCC(=O)N2CCN(Cc3ccc4c(c3)OCO4)CC2)c2ccccc21`, for which the inhibition is 9.3% (inactive).

Consider `O=C(/C=C/Sc1ncn[nH]1)c1ccc(Cl)cc1`, for which the inhibition is 10.9% (inactive).

On to `Cc1ccccc1C(=O)N1CCC(C(=O)Nc2ccc(S(=O)(=O)N(C)C(C)C)cc2)CC1`, for which the inhibition was 61.2% (active).

Turning to `COc1ccc(-c2cn(-c3ccc(C)cc3)c(=O)n2CC(=O)Nc2ccc(OC)c(OC)c2)cc1`, the inhibition is 80.5% (active).

Turning to `O=C(CSCc1c(Cl)cccc1Cl)NN1C(=O)c2ccccc2C1=O`, the inhibition was 34.3% (inactive).

Take `COc1ccc(S(=O)(=O)N2CCCC2)c(C)c1C`: the inhibition was -147% (inactive).

As for `CNC(=S)N1N=C(c2ccccc2)CC1c1ccc(Br)cc1` (configuration not stated), the inhibition is 69.6% (active).

For `CC(C)OC(=O)c1cc(NC(=O)C2C3CCC(O3)C2C(=O)O)cc(C(=O)OC(C)C)c1` (configuration not stated), the inhibition is 79.4% (active).

Consider `Cc1cccc(C)c1N1CCN(S(=O)(=O)N2CCOCC2)CC1`, for which the inhibition is 22.3% (inactive).

Take `O=C(CN1CCN(S(=O)(=O)/C=C/c2ccccc2)CC1)NC(=O)NCc1ccco1`: the inhibition was 40.2% (inactive).

In the case of `Cc1cccc(N2CCN(S(=O)(=O)c3ccc4[nH]c(=O)c(=O)[nH]c4c3)CC2C)c1` (configuration not stated), the inhibition is 52.5% (active).

For the molecule `NC(=O)C1CC=CCC1C(=O)OCC(Cl)=C(Cl)Cl` (configuration not stated), the inhibition was 2.9% (inactive).

Take `N#CC1=C(N)Oc2cc(O)ccc2C1C1CCCCC1` (configuration not stated): the inhibition is 44.8% (inactive).

On to `CC1CCN(c2oc(-c3ccccc3F)nc2C#N)CC1`, for which the inhibition was 80% (active).

Turning to `CC(C)c1ccc(NC(=O)NC2CCCCC2)cc1`, the inhibition is -33.8% (inactive).

In the case of `CC(C)COC(=O)C1C2C=CC3(CN(C(C)c4ccc(Br)cc4)C(=O)C13)O2` (configuration not stated), the inhibition is 9.2% (inactive).

Regarding `CN(C)CCCNc1c2c(c(C#N)c3nc4ccccc4n13)CCC2`, the inhibition was 7.3% (inactive).

As for `O=C(C1CCN(S(=O)(=O)c2cnc[nH]2)CC1)N1CCN(Cc2ccc3c(c2)OCO3)CC1`, the inhibition was 9.3% (inactive).

As to `COC(=O)COc1ccc2oc(=O)cc(C)c2c1`, the inhibition was -9.3% (inactive).

Take `CC1=C(C)CC(C(=O)NNC(=O)c2ccccc2O)C(C(=O)O)C1` (configuration not stated): the inhibition was 21.8% (inactive).

Take `CC1(C)SC2c3ccccc3C(=O)N2[C@@H]1C(=O)NCc1ccco1` (some centres not stated): the inhibition is 57.9% (active).

In the case of `CC1C(c2ccccc2)=[N+]([O-])C2(CCCC2)N1O` (configuration not stated), the inhibition is 37.7% (inactive).

On to `CC(N=Cc1nc(-c2ccccc2)oc1O)c1ccccc1` (configuration not stated), for which the inhibition is 66.7% (active).

Regarding `Cc1cccc(C(=O)N2CCCN(C(=O)c3cccc(C)c3)CC2)c1`, the inhibition was 70.4% (active).

For `COc1ccc(C2CC(c3ccc(C)cc3)Nc3nc(N)nn32)cc1` (configuration not stated), the inhibition was 27.3% (inactive).

As to `CCc1ccc(N(CC)c2ncnc3nc[nH]c23)cc1`, the inhibition was 3.4% (inactive).

For the molecule `CCCc1nc(SCC(=O)Nc2ccccc2OC)c2c(=O)n(C)c(=O)n(C)c2n1`, the inhibition is 70.3% (active).

`O=C(c1cccs1)N1CCC(c2nc3ccccc3s2)CC1`: the inhibition is 60.9% (active).

With `C=CCn1c(SCC(=O)c2ccc(Br)cc2)nnc1C(C)NC(=O)Cc1ccc(OC)cc1` (configuration not stated), the inhibition was 30.7% (inactive).

As for `COc1ccc(Cc2nnc(SC)[nH]c2=O)cc1`, the inhibition was 37.8% (inactive).

For the molecule `Cc1nc(N2CCCC2C(=O)O)c2oc3ccccc3c2n1` (configuration not stated), the inhibition is -6.6% (inactive).

`CC12c3ccccc3C(c3ccccc31)C1C(=O)N(Cc3cccnc3)C(=O)C12` (configuration not stated): the inhibition is 20.2% (inactive).

`CCOC(=O)C(=O)Nc1nc(-c2ccccc2)c(CC)s1`: the inhibition was 2.4% (inactive).

Turning to `O=C(CN(c1ccc2c(c1)OCCO2)S(=O)(=O)c1ccccc1)Nc1ccc2c(c1)OCO2`, the inhibition was 92.2% (active).

Take `O=C(NCCc1ccc2c(c1)OCCO2)c1cc2ccccc2o1`: the inhibition is 35.2% (inactive).

Regarding `CCOC(=O)c1nn(-c2cccc(C)c2)cc1C(=O)c1ccccc1`, the inhibition is 33.5% (inactive).

Consider `O=C(c1ccc2c(c1)OCO2)N1CCNc2ccccc2C1`, for which the inhibition is -40.3% (inactive).

With `Cn1c(=NC(=O)CSCC(=O)N2CCCCC2)sc2ccccc21`, the inhibition was -39.3% (inactive).

Take `O=C(COC(=O)c1ccccc1C(=O)c1ccccc1)c1ccco1`: the inhibition is 90.4% (active).

On to `CCN(CC)Cc1c(C(=O)OC)nnn1-c1nonc1N`, for which the inhibition is -22.1% (inactive).

For the molecule `Cc1cc(C)c([N+](=O)[O-])cc1-c1ccc(/C=N/NC(=O)c2nonc2N)o1`, the inhibition is 22.2% (inactive).

For the molecule `CC1(C)Cc2cccc(OCC(N)=O)c2O1`, the inhibition is -6.4% (inactive).

Regarding `CC(=O)N1CSCC1C(=O)O` (configuration not stated), the inhibition was 6.7% (inactive).
